The whole screen tested about 5,500 compounds, of which about 2,000 (36%) were called active. Inconclusive results (about 18%) are left out. Rule as the data show it: active = normalized growth mostly below about 0.91 (no sharp cut-off); inconclusive = no clear call, values can overlap the other calls; inactive = mostly above about 0.92. This is one part of the list.
Experiment: chemical genetic growth profiling, strain panel (AID 1159580);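 also: tested at 20 µM; growth read once vehicle control cultures reached saturation at 30 °C; 1 = growth at the plate median or of vehicle wells; lower values mean less growth of the strain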
Conditions: S. cerevisiae deletion strains, growth OD

Measured: normalized growth

CC(=O)CSc1nnc(-c2ccc(C(C)(C)C)cc2)n1-c1ccc(Cl)cc1
inactive: locus YAR019C, strain CDC15, stronger effect = lower value 0.982 | locus YBL105C, strain PKC1, stronger effect = lower value 0.974 | locus YBR135W, strain CKS1, stronger effect = lower value 0.973 | locus YBR136W, strain MEC1, stronger effect = lower value 0.987 | locus YBR160W, strain CDC28, stronger effect = lower value 0.976 | locus YDL017W, strain CDC7, stronger effect = lower value 0.983 | locus YDL028C, strain MPS1, stronger effect = lower value 0.976 | locus YDL101C, strain DUN1, stronger effect = lower value 0.974 | locus YDL108W, strain KIN28, stronger effect = lower value 0.982 | locus YDL132W, strain cdc53, stronger effect = lower value 0.972 | locus YDL214C, strain PRR2, stronger effect = lower value 0.959 | locus YDR052C, strain DBF4, stronger effect = lower value 0.986 | locus YDR054C, strain cdc34, stronger effect = lower value 0.971 | locus YDR226W, strain ADK1, stronger effect = lower value 0.973 | locus YDR477W, strain SNF1, stronger effect = lower value 0.958 | locus YER123W, strain YCK3, stronger effect = lower value 0.953 | locus YER133W, strain GLC7, stronger effect = lower value 0.969 | locus YFL009W, strain cdc4, stronger effect = lower value 0.977 | locus YFL029C, strain CAK1, stronger effect = lower value 0.987 | locus YFR003C, strain YPI1, stronger effect = lower value 0.984 | locus YFR019W, strain FAB1, stronger effect = lower value 1 | locus YFR028C, strain CDC14, stronger effect = lower value 0.977 | locus YGR040W, strain KSS1, stronger effect = lower value 0.965 | locus YGR052W, strain FMP48, stronger effect = lower value 1.02 | locus YGR092W, strain DBF2, stronger effect = lower value 0.987 | locus YHR079C, strain IRE1, stronger effect = lower value 0.99 | locus YHR082C, strain KSP1, stronger effect = lower value 1.04 | locus YHR205W, strain SCH9, stronger effect = lower value 0.976 | locus YIL147C, strain SLN1, stronger effect = lower value 0.983 | locus YJL095W, strain BCK1, stronger effect = lower value 0.926 | locus YJL128C, strain PBS2, stronger effect = lower value 0.927 | locus YJL157C, strain FAR1, stronger effect = lower value 0.986 | locus YJR016C, strain ILV3, stronger effect = lower value 0.982 | locus YJR066W, strain TOR1 (second series), stronger effect = lower value 0.984 | locus YJR066W, strain TOR1, stronger effect = lower value 0.972 | locus YKL048C, strain ELM1, stronger effect = lower value 0.969 | locus YKL067W, strain YNK1, stronger effect = lower value 0.947 | locus YKL101W, strain HSL1, stronger effect = lower value 0.973 | locus YKL193C, strain SDS22, stronger effect = lower value 0.981 | locus YKL203C, strain TOR2, stronger effect = lower value 1.05 | locus YLR113W, strain HOG1, stronger effect = lower value 0.914 | locus YLR133W, strain CKI1, stronger effect = lower value 0.99 | locus YLR403W, strain SFP1, stronger effect = lower value 0.984 | locus YML070W, strain DAK1, stronger effect = lower value 0.97 | locus YMR001C, strain CDC5, stronger effect = lower value 0.985 | locus YMR205C, strain PFK2 (second series), stronger effect = lower value 0.97 | locus YMR277W, strain FCP1, stronger effect = lower value 0.978 | locus YNL006W, strain LST8, stronger effect = lower value 0.98 | locus YNL020C, strain ARK1, stronger effect = lower value 0.999 | locus YNL161W, strain CBK1, stronger effect = lower value 0.984 | locus YNL183C, strain NPR1, stronger effect = lower value 1.01 | locus YNL207W, strain RIO2, stronger effect = lower value 0.988 | locus YNL222W, strain SSU72, stronger effect = lower value 0.97 | locus YNL307C, strain MCK1 (second series), stronger effect = lower value 0.996 | locus YOL078W, strain AVO1, stronger effect = lower value 0.984 | locus YOL136C, strain PFK27, stronger effect = lower value 0.983 | locus YOR061W, strain CKA2, stronger effect = lower value 0.976 | locus YOR119C, strain RIO1, stronger effect = lower value 0.98 | locus YOR231W, strain MKK1, stronger effect = lower value 0.97 | locus YOR329C, strain SCD5, stronger effect = lower value 0.977 | locus YPL031C, strain PHO85, stronger effect = lower value 0.953 | locus YPL153C, strain RAD53, stronger effect = lower value 0.972 | locus YPL204W, strain HRR25, stronger effect = lower value 0.958 | locus YPL209C, strain IPL1, stronger effect = lower value 0.984 | locus YPL256C, strain CLN2, stronger effect = lower value 0.918 | locus YPR025C, strain CCL1, stronger effect = lower value 0.976 | locus YPR106W, strain ISR1, stronger effect = lower value 0.974 | locus YPR111W, strain DBF20, stronger effect = lower value 0.965 | strain NNK1, stronger effect = lower value 0.997 | strain TSCII, stronger effect = lower value 0.99
active: locus YHR030C, strain SLT2, stronger effect = lower value 0.797
